Screens deposited in PubChem by Broad Institute.
This is one part of a sample in which hits are shown more often than they occur.
BL2 CD40 inh = CD40 pathway inhibition in BL2 cells | inhibition, % at 10 µM | actives 0.94% (n = 83,000) | BL2 NF-kB luciferase reporter, CD40L-induced, 4 h | AID 1053188;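 active means mean inhibition of at least 50% with a set share of replicates also reaching that level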;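 further: 0% = neutral control wells and 100% = IKK inhibitor VII at 50 µM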
* hit, by the source's call; + = active, no number; [ ] = dose if it differs, or a comment.

SMILES	BL2 CD40 inh
CN(CC(=O)Nc1ccccc1Cl)C(=O)COC(=O)c1ccc(S(=O)(=O)C(F)F)cc1	7.2
Cc1[nH]c2ccccc2c1CC#N	-0.8
O=C(C[C@@H]1CC[C@@H]2[C@H](COC[C@H](O)CN2CC2CCCC2)O1)NCc1ccc(Cl)cc1	8.6
O=C(C1CCC1)N1CCc2cc(S(=O)(=O)N3CCCCC3)ccc21	+
COc1ccc(S(=O)(=O)N(C)C[C@@H]2Oc3ccc(NC(=O)Nc4ccc(C(F)(F)F)cc4)cc3C(=O)N([C@H](C)CO)C[C@H]2C)cc1	52.7*[25 µM]
N#Cc1cccc(-c2ccc([C@@H]3[C@H]4CN(C(=O)Nc5cccc(F)c5)CCCCN4[C@H]3CO)cc2)c1	17.6[25 µM]
C[C@H](CO)N1C[C@H](C)[C@H](CN(C)Cc2ccc(-c3ccccc3)cc2)OCc2ccccc2-c2ccccc2C1=O	6.1
C[C@@H]1CN([C@H](C)CO)C(=O)Cc2cc(NS(=O)(=O)c3ccc(F)cc3)ccc2O[C@@H]1CN(C)Cc1ccc(C(F)(F)F)cc1	26.6
O=C(C[C@@H]1CC[C@@H]2[C@H](COC[C@@H](O)CN2CCC(F)(F)F)O1)NCc1ccc(Oc2ccccc2)cc1	19.5
Cc1ccc(C(=O)Nc2nc3ccccc3n2CCN2CCCC2)cc1	-61.6
C[C@H](NC(=O)[C@@H]1[C@@H](CO)[C@@H]2Cn3c(ccc(-c4ccccc4F)c3=O)[C@H]1N2)c1ccccc1	3.0[25 µM]
C[C@@H]1CCCCO[C@@H](CN(C)CC2CCCCC2)[C@@H](C)CN([C@H](C)CO)C(=O)c2cc(NC(=O)Nc3ccc(C(F)(F)F)cc3)ccc2O1	5.1[25 µM]
C/C=C/c1ccc(C2[C@H]3CNC[C@@H]2N3C(=O)Nc2ccccc2Cl)cc1 (some centres not stated)	-3.5[25 µM]
Cc1nc2nc(C)n(CCN3CCOCC3)c(=O)c2c(-c2cccc([N+](=O)[O-])c2)c1C(=O)CCCCCCCCCCN1CCC(c2ccccc2)(c2ccccc2)CC1	115.2*
C[C@H](CO)N1C[C@H](C)[C@@H](CN(C)Cc2ccccc2)OCc2ccccc2-c2ccccc2C1=O	7.1
CN(C)C(=O)c1cccc(-c2cnc3c(NC=O)cc(-c4cccc(C(F)(F)F)c4)cn23)c1	65.4*
CN1c2ccc(-c3ccc(F)cc3)cc2[C@H]2[C@H](CCN2C(=O)c2cccnc2)[C@@H]1CO	-51.7[25 µM]
COc1ccc(/C=N\n2nnc3ccccc32)cc1	57.7*
COc1cccc(S(=O)(=O)N[C@@H]2CC[C@@H](CC(=O)NC3Cc4ccccc4C3)O[C@H]2CO)c1	1.6[25 µM]
OCCOCCN1CCN(C2=Nc3ccccc3Sc3ccccc32)CC1	-0.1
O=C(Nc1ccc2c(c1)[C@@H]1C[C@H](CC(=O)N3CCc4ccccc4C3)O[C@H](CO)[C@@H]1O2)C1CCOCC1	-5.5[25 µM]
CC(=NNC(=S)N1CC2CCC(CC2)C1)c1ccccn1	-16.7
COc1ccc(-c2ccc3c(c2)[C@H]2[C@H](CCN2C(=O)C2CC2)[C@H](CO)N3C)cc1	-4.7
O=C(Nc1nnc(C2CC2)s1)C1CC(=O)N(c2ccc3c(c2)OCCO3)C1 (configuration not stated)	51.2*
C[C@H]1CN([C@@H](C)CO)C(=O)CCCn2nncc2CO[C@H]1CN(C)C(=O)Nc1cccc(F)c1	6.7[25 µM]
SMILES	BL2 CD40 inh
C[C@H]1CN([C@@H](C)CO)C(=O)c2cccc(NC(=O)C3CCCCC3)c2O[C@@H]1CN(C)S(C)(=O)=O	-15.2[25 µM]
N#C[C@H]1[C@@H](c2ccccc2C2=CCCCC2)[C@H](CO)N1S(=O)(=O)c1cccc(F)c1	29.4
Cc1cc(C)nc(NNS(=O)(=O)c2ccc(Cl)cc2)n1	2.7
O=C(NCCc1ccncc1)[C@H]1[C@H](CO)[C@H]2Cn3c(ccc(-c4ccncc4)c3=O)[C@H]2N1C(=O)C1CC1	-0.9[25 µM]
N#C[C@H]1[C@H](c2ccccc2)[C@H](CO)N1C(=O)c1ccc2c(c1)OCO2	7.6[25 µM]
CC1CCCC=CC2CC(OC(=O)CN(C)C)CC2C(O)C=CC(=O)O1 (configuration not stated)	83.3*
COc1ccc(CN(C)C[C@@H]2Oc3ccc(NC(=O)NC(C)C)cc3C(=O)N([C@H](C)CO)C[C@@H]2C)cc1	-0.2
COc1cccc(-c2ccc3c(c2)[C@H]2[C@H](CCN2C(=O)C2CCC2)[C@H](CO)N3)c1	-24.4
O=C1C=CC(=O)C2=C1C1c3ccccc3C2c2ccccc21	58.8*[25 µM]
O=C([C@H]1[C@H](CO)[C@H]2Cn3c(ccc(/C=C/c4ccccc4)c3=O)[C@@H]1N2)N1CCCCC1	2.7[25 µM]
COc1ccc(C(=O)N2CCC(N3CCN(c4ccccc4)CC3)CC2)cc1	3.2
Cc1cc(NC(=O)c2ccc(F)cc2)no1	-20.8
CN1CCN(C(=O)C[C@H]2CC[C@H]3[C@@H](COC[C@H](O)CN3C(=O)c3ccccc3F)O2)CC1	-2.3[25 µM]
C[C@@H]1CN([C@@H](C)CO)C(=O)Cc2cc(NS(=O)(=O)c3ccc(F)cc3)ccc2O[C@@H]1CN(C)Cc1ccc(C(F)(F)F)cc1	47.2*
COC(=O)Cn1cnc2sc3c(c2c1=O)CCCC3	3.0
C[C@H]1CN([C@@H](C)CO)C(=O)c2ccccc2-c2ccccc2CO[C@H]1CN(C)Cc1ccccc1C(F)(F)F	33.1[25 µM]
Cc1cnc(NC(=O)c2cc3c(s2)CCCC3)s1	65.3*
CC(=O)N(C)c1ccc(C=C2C=Cc3ccccc32)cc1	71.6*
N#C[C@@H]1[C@@H](c2ccc(-c3cccc(F)c3)cc2)[C@H](CO)N1C(=O)NC1CCCCC1	-8.0
CCCCCCCN1N=C(C)C(C(=O)c2ccccc2)C1=O (configuration not stated)	11.0
CN1CCc2c(C#N)c(N3CCCCC3)nc(NCc3ccccc3)c2C1	35.0*
COc1ccc2c3c(n(C)c2c1)[C@H](CO)N(C(=O)Nc1ccc(F)cc1)CC31CCN(C(=O)c2ccc3c(c2)OCO3)CC1	65.3*[25 µM]
N#C[C@H]1[C@H](c2ccccc2C2=CCCCC2)[C@@H](CO)N1S(=O)(=O)c1cccc(F)c1	21.7
CN1C(=O)c2cc(NC(=O)c3cnccn3)ccc2OC[C@H]2O[C@@H](CC(=O)NCC3CC3)CC[C@@H]21	6.5
CO[C@H](CN(C)S(=O)(=O)c1ccc(Cl)cc1)[C@@H](C)CN([C@@H](C)CO)S(=O)(=O)c1cccc(Cl)c1	5.4
SMILES	BL2 CD40 inh
N#C[C@H]1[C@H](c2ccc(C#Cc3ccc(F)cc3)cc2)[C@H](CO)N1C(=O)Cc1ccncc1	-11.8[25 µM]
C[C@H]1CN(C)C(=O)c2cc([N+](=O)[O-])ccc2O[C@H]1CN(C)C(=O)OC(C)(C)C	-2.0
COc1ccc(CN(C)C[C@H]2Oc3ccc(NC(=O)Nc4c(C)noc4C)cc3C(=O)N([C@H](C)CO)C[C@H]2C)cc1	-7.2[25 µM]
CC(C)NC(=O)N(C)C[C@@H]1Oc2ccccc2C(=O)N(C)C[C@H]1C	6.3
C[C@H]1CN(C)C(=O)c2cccc(NS(C)(=O)=O)c2O[C@H]1CN(C)C	2.8
CC(C)[C@@H]1COCc2cn(nn2)CC[C@H](Cc2ccccc2)C(=O)N1	5.7
Cc1cccc(S(=O)(=O)N2CC[C@H]3[C@@H](CO)N(C)c4ccc(-c5cccc(C#N)c5)cc4[C@H]32)c1	-11.5[25 µM]
CC1Cc2ccccc2N1C(=O)c1cnsn1 (configuration not stated)	7.0
CSc1nc2ccccc2s1	2.2
Cn1nnnc1SCC(=O)N1N=C(c2cccs2)CC1c1cccs1 (configuration not stated)	-29.1
C/C=C/c1ccc([C@H]2[C@H](CO)N(C(=O)CN(C)C)C23CN(C(=O)C2CCOCC2)C3)cc1	-9.8[25 µM]
